Most compounds without a hit are left out; they make up all but 3.8% or so of the library.
MT1-MMP txn act: MT1-MMP promoter reporter activation – cell-based, luciferase luminescence, primary screen. HT1080 MT1-MMP promoter luciferase reporter, overnight; active compounds read high. activation factor at 10 µM. 86,000 tested, 0.16% active;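 active = activation factor of at least 2 for MT1-MMP transcription at 10 µM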
ERa SRC1 inh: ERα–SRC-1 coactivator interaction inhibitors, primary screen, biochemical, TR-FRET, ERα LBD, estradiol-bound | Estrogen receptor (Homo sapiens), P03372 | TR-FRET ER-alpha LBD / SRC-1 peptide | inhibition, % at 25.6 µM | 86,000 tested, 1.7% active | AID 629, 2007; in the data active = inhibition above about 50%
Target sequence (P03372 whole entry, looked up, the tested form may be a part): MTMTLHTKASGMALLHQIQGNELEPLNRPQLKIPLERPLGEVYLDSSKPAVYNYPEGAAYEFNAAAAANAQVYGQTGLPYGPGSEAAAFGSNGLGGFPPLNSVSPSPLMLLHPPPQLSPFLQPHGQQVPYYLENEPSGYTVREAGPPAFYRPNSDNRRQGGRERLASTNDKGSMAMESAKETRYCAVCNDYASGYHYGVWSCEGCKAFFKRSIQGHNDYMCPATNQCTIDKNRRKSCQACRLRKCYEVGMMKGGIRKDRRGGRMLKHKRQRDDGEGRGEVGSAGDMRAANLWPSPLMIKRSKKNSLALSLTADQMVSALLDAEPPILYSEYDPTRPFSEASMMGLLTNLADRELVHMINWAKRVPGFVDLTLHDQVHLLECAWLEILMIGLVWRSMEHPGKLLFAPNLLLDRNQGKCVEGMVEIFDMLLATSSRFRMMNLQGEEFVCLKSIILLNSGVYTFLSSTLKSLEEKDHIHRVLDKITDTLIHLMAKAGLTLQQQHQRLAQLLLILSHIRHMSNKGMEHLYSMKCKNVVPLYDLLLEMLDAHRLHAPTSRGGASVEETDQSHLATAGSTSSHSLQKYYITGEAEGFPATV
ERb coact inh: inhibitors of ERβ-SRC1 coactivator interaction, primary screen, biochemical, TR-FRET, ERβ LBD, SRC-1 peptide; TR-FRET ER-beta LBD / SRC1-Cy5 peptide binding; receptor agonist-loaded with 1 µM estradiol; inhibition, % at 25.6 µM; 86,000 tested, 1.3% active;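 active = compounds whose percent inhibition of the receptor-coactivator binding signal exceeds about 50% in the single-dose screen, limit read from the data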
Smad3 FoxH1 inh: Smad3/FoxH1 peptide binding inhibitors, primary screen, biochemical, TR-FRET; inhibition, % at 25 µM; TR-FRET Smad3/Dy647-FoxH1 peptide binding, europium anti-His; 88,000 tested, 0.29% active;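 active = compounds that reduce the energy-transfer binding signal between the protein and its labelled peptide by more than half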
Candida biofilm: clotrimazole potentiators killing Candida biofilms, primary screen, with clotrimazole, Alamar Blue; C. albicans biofilm + clotrimazole; inhibition, % at 6 µM; 85,000 tested, 0.14% active;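 active = inhibition above 20%; inactive = inhibition below 20%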;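 also: preformed 24 hr biofilms exposed to compound for 48 hr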
ERa SRC1 pot: enhancers of ERα–SRC-1 coactivator binding, primary screen, biochemical, TR-FRET, ERα LBD, low estradiol | TR-FRET ERalpha-LBD/SRC-Cy5 coactivator binding, 2 h; 100 = basal binding, no effect | coactivator binding (% of control), % at 25.6 µM | 86,000 tested, 1.3% active; in the data active = activity above about 200%;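 also: binding measured in presence of low estradiol as agonist stimulus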
Large screens that a line does not name were inactive; [ ] = dose if it differs, or a comment.

O[C@@H](C1=C/C(=C\c2ccncc2)c2ccccc21)c1ccncc1	Smad3 FoxH1 inh 76 (no result: MT1-MMP txn act, ERa SRC1 inh, ERb coact inh, Candida biofilm, ERa SRC1 pot)
CCCc1nnc2n1N=C(c1ccc(-c3cc(Cl)ccc3Cl)o1)CS2	ERa SRC1 inh 73
CC[C@@H](Nc1ncnc2nc[nH]c12)C(=O)O	none (no result: MT1-MMP txn act, ERa SRC1 inh, ERb coact inh, Candida biofilm, ERa SRC1 pot)
Cc1[nH]c2ccccc2c1-c1cc(-c2cc(-c3c(C)[nH]c4ccccc34)on2)no1	none (no result: MT1-MMP txn act, ERa SRC1 inh, ERb coact inh, Candida biofilm, ERa SRC1 pot)
N[C@@H](Cc1cccc([N+](=O)[O-])c1)C(=O)O	none (no result: MT1-MMP txn act, ERa SRC1 inh, ERb coact inh, Candida biofilm, ERa SRC1 pot)
O=C(c1cc2ncc(Br)cn2n1)N1CCN(C(=O)c2ccco2)CC1	ERa SRC1 inh 61, ERb coact inh 52
CCOc1ccc2[nH]c(C)cc(=O)c2c1	none
CC(C)Cn1c(=O)c(C(=O)Nc2ccncc2)c(O)c2ccccc21	ERa SRC1 inh 51[fluorescence artefact?]
N=c1c(C(=O)NCc2ccco2)cc2c(=O)n3ccccc3nc2n1CC1CCCO1 (configuration not stated)	none
CCc1cc(C(=O)NNC(=S)Nc2cccc(C)c2)cs1	none
CC1=CC(=O)C=C(C)C1=NOC(=O)c1cccc([N+](=O)[O-])c1	Candida biofilm 86
CSc1nnc2c3cc(C)ccc3n(Cc3ccccc3)c2n1	ERa SRC1 inh 68[fluorescence artefact?], ERb coact inh 54[fluorescence artefact?]
c1ccc(-c2nn3c(-c4ccncc4)nnc3s2)nc1	ERa SRC1 inh 58[fluorescence artefact?]
Cc1ccc(C2C(C#N)=C(N)SC(N)=C2C#N)o1	ERb coact inh 67[fluorescence artefact?]
Cc1cccc(S(=O)(=O)c2c(N)n(Cc3ccco3)c3nc4ccccc4nc23)c1	ERb coact inh 61
Cc1c(N2CCCC2)cc2c(c1NC(=O)c1ccccc1Cl)C(C)(C)CC2(C)C	none (no result: MT1-MMP txn act, ERa SRC1 inh, ERb coact inh, Candida biofilm, ERa SRC1 pot)
COc1cccc(=O)c2c(C)n(C)c(C)c12	ERb coact inh 51[fluorescence artefact?]
C[N+](C)(C)[C@H](Cc1c[nH]c(=S)[nH]1)C(=O)O	none (no result: MT1-MMP txn act, ERa SRC1 inh, ERb coact inh, Candida biofilm, ERa SRC1 pot)
COC(=O)c1cn(NC(=O)c2cccc(OC)c2)c(=O)c2ccccc12	none
COCCn1c(N)c(S(=O)(=O)c2cccs2)c2nc3ccccc3nc21	none
Cn1c(=O)c2c(ncn2CCCc2ccccc2)n(C)c1=O	ERa SRC1 pot 222
O=C(OCc1ccccc1)c1cn(-c2ccccc2)nc1-c1ccncc1	none
C=CCn1c(SCC(=O)NCC2CCCO2)nc2scc(-c3ccco3)c2c1=O (configuration not stated)	none
COC(=O)c1ccc(COc2ccc3c(C)c(C)c(=O)oc3c2C)o1	ERa SRC1 pot 444[fluorescence artefact?]
O=C(NCc1ccco1)c1cc2c(s1)CSC2	ERa SRC1 inh 71, ERb coact inh 65
Cc1nnc(SCC(=O)N2CC(=O)Nc3ccccc32)n1-c1ccccc1	none (no result: MT1-MMP txn act)
CCOC(=O)c1[nH]c(C)c(/C(O)=C2\C(=O)C(=O)N(CCN(C)C)C2c2cccc(OC)c2OC)c1C (configuration not stated)	ERa SRC1 pot 599[fluorescence artefact?]
CCN(CC)CCNC1=CC(=O)OC12CCCCC2	none
O=S(=O)(Nc1ccc(-c2nc3cccnc3s2)cc1)c1ccc(Cl)s1	ERa SRC1 inh 77[fluorescence artefact?] (no result: MT1-MMP txn act)
COc1ccc(C(=O)Nc2sc3c(c2C(=O)NCc2ccco2)CCCC3)cc1OC	ERa SRC1 pot 228
O=C1NCCCC2c3cc(O)c4ccccc4c3OC12N1CCCCC1 (configuration not stated)	ERb coact inh 55
CN1C(=O)c2oc3ccccc3c(=O)c2C1c1ccccn1 (configuration not stated)	none
OC[C@H]1O[C@@H](O)[C@H](N=Cc2ccc3c(c2)OCO3)[C@@H](O)[C@@H]1O	none (no result: MT1-MMP txn act, ERa SRC1 inh, ERb coact inh, Candida biofilm, ERa SRC1 pot)
Cc1oc2c(C)c(O)ccc2c(=O)c1-c1cnn(-c2ccccc2)c1	ERa SRC1 inh 70[fluorescence artefact?], ERb coact inh 60[fluorescence artefact?]
Cc1cc(C)nc(NC2=NCCN2C(=O)Nc2ccc(Cl)c(Cl)c2)n1	ERa SRC1 pot 970 (no result: MT1-MMP txn act)
O=C(N/N=C1\CCCc2ccccc21)c1cccc([N+](=O)[O-])c1	none (no result: Candida biofilm)
CC(/C=C/c1ccc2c(c1)OCO2)=N\NC(=O)c1cccc([N+](=O)[O-])c1	ERa SRC1 inh 68[fluorescence artefact?]
CCOC(=O)C(C)(C)[C@H](O)C(C)C	none (no result: MT1-MMP txn act, ERa SRC1 inh, ERb coact inh, Candida biofilm, ERa SRC1 pot)
O=c1cc(CNC2CCCCC2)c2ccccc2[nH]1	none
Cc1ccc(Cn2c(=N)c(C(=O)NCc3ccco3)cc3c(=O)n4ccccc4nc32)cc1	ERa SRC1 inh 83[fluorescence artefact?], ERb coact inh 56[fluorescence artefact?]
COc1ccc(C)cc1NC(=O)c1cc2c(CO)cnc(C)c2oc1=N	ERa SRC1 pot 239[fluorescence artefact?]
CCOC(=O)c1cnc(-n2nc(C)cc2C)nc1NCc1ccc2c(c1)OCO2	ERa SRC1 pot 219[fluorescence artefact?]
COc1ccccc1OCCC(=O)OCC(=O)Nc1ncc(Cl)cc1Cl	ERa SRC1 inh 54[fluorescence artefact?]
COc1cc(CCC(=O)OCC(=O)Nc2ncc(Cl)cc2Cl)cc(OC)c1OC	ERa SRC1 inh 56[fluorescence artefact?], ERb coact inh 59
CC(=O)Nc1ccc2c(c1)C(=Nc1ccc(C(=O)O)cc1)c1ccccc1-2	none (no result: MT1-MMP txn act, ERa SRC1 inh, ERb coact inh, Candida biofilm, ERa SRC1 pot)
c1cc2c(cc1C(N1CCNCC1)N1CCNCC1)OCO2	none (no result: MT1-MMP txn act, ERa SRC1 inh, ERb coact inh, Candida biofilm, ERa SRC1 pot)
CC(C)CNC(=O)O	none (no result: MT1-MMP txn act, ERa SRC1 inh, ERb coact inh, Candida biofilm, ERa SRC1 pot)
Cc1c(C(=O)N2CCN(c3ccccn3)CC2)sc2ncnc(N3CCN(c4ccccc4)CC3)c12	ERa SRC1 pot 207[fluorescence artefact?]
C[N@@+]1(CCC(=O)c2ccccc2)CC[C@H]2CC[C@H](C2)C1	none (no result: MT1-MMP txn act, ERa SRC1 inh, ERb coact inh, Candida biofilm, ERa SRC1 pot)
C=C(Br)CN(C)CC(=C)Br	none (no result: MT1-MMP txn act, ERa SRC1 inh, ERb coact inh, Candida biofilm, ERa SRC1 pot)
Cn1c(=O)c2nc(-c3ccc(Cl)cc3Cl)oc2c2ccccc21	ERa SRC1 inh 59[fluorescence artefact?]
O=C(Oc1cccc(-c2cnc3ccccc3n2)c1)c1ccco1	ERa SRC1 pot 311
O=C(CSc1nc2scc(-c3ccco3)c2c(=O)n1-c1ccccc1)NCC1CCCO1 (configuration not stated)	ERa SRC1 inh 62, ERb coact inh 55
CC(=O)c1cccc(OCCN2C(=O)NC(C)(C)C2=O)c1	none
CCCC(=O)NC(C)c1nc2ccccc2n1CC (configuration not stated)	ERa SRC1 inh 82[fluorescence artefact?]
NC(=O)NOC[C@@H]1NC(=O)NC1=O	none (no result: MT1-MMP txn act, ERa SRC1 inh, ERb coact inh, Candida biofilm, ERa SRC1 pot)
COc1cccc2[nH]c3c(N4CCC(C)CC4)ncnc3c12	ERb coact inh 50[fluorescence artefact?]
Clc1ccccc1-c1nn2c(-c3ccncc3)nnc2s1	none
CN(C)CCn1c(CO)nc2c1c(=O)n(C)c(=O)n2C	none (no result: MT1-MMP txn act, ERa SRC1 inh, ERb coact inh, Candida biofilm, ERa SRC1 pot)
CCC(C)Sc1nc2ccccc2n1CC(=O)O (configuration not stated)	none
CCc1c2c(nc3ccc(OC)cc13)OC(C)C2 (configuration not stated)	none (no result: ERa SRC1 inh, ERb coact inh, Smad3 FoxH1 inh, Candida biofilm, ERa SRC1 pot)
O=c1oc2ccccc2cc1-c1nc(-c2cccs2)cs1	none
COC(=O)c1cn(NC(=O)c2cc(OC)c(OC)c(OC)c2)c(=O)c2ccccc12	ERa SRC1 inh 58[fluorescence artefact?]

High-throughput results deposited in PubChem BioAssay by several laboratories.
